Test results reported in PubChem BioAssay AID1159580 (chemical genetic matrix, 2015).
In all, about 5,500 compounds went through this assay and about 2,000 (36%) were called active. Not shown: some 18% with an inconclusive outcome. Cut-off read from the data, not from the text of the source: active = normalized growth mostly below about 0.91 (no sharp cut-off); inconclusive = no clear call, values can overlap the other calls; inactive = mostly above about 0.92. The list shows a part of the results.

Test: chemical genetic growth profiling, strain panel (AID 1159580);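 note: tested at 20 µM; growth read once vehicle control cultures reached saturation at 30 °C; 1 = growth at the plate median or of vehicle wells; lower values mean less growth of the strain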
Conditions: growth OD

Measured: normalized growth

C=C(C)c1cc2cc(C(C)=O)c(O)cc2o1
active: S. cerevisiae deletion strains, locus YKL068W, hits give low values 0.934 | S. cerevisiae deletion strains, locus YKL085W, strain MDH1 (second series), hits give low values 0.918 | S. cerevisiae deletion strains, locus YKL085W, strain MDH1, hits give low values 0.918 | S. cerevisiae deletion strains, locus YLR113W, strain HOG1, hits give low values 0.834 | S. cerevisiae deletion strains, locus YLR262C, strain YPT6 (second series), hits give low values 0.834 | S. cerevisiae deletion strains, locus YLR371W, strain rom2, hits give low values 0.776 | S. cerevisiae deletion strains, locus YML016C, strain PPZ1, hits give low values 0.906 | S. cerevisiae deletion strains, locus YML124C, strain tub3, hits give low values 0.906 | S. cerevisiae deletion strains, locus YMR078C, strain ctf18, hits give low values 0.909 | S. cerevisiae deletion strains, locus YNL071W, strain lat1, hits give low values 0.861 | S. cerevisiae deletion strains, locus YNL298W, strain CLA4, hits give low values 0.909 | S. cerevisiae deletion strains, locus YNL307C, strain MCK1, hits give low values 0.895 | S. cerevisiae deletion strains, locus YOL147C, strain pex11, hits give low values 0.923 | S. cerevisiae deletion strains, locus YOR184W, strain ser1, hits give low values 0.845 | S. cerevisiae deletion strains, locus YOR316C, strain cot1, hits give low values 0.913 | S. cerevisiae deletion strains, locus YPL078C, strain atp4, hits give low values 0.877 | S. cerevisiae deletion strains, locus YPR141C, strain kar3, hits give low values 0.906 | S. cerevisiae deletion strains, strain wtn01, hits give low values 0.89
inactive: S. cerevisiae deletion strains, locus YJL187C, strain SWE1, hits give low values 0.994 | S. cerevisiae deletion strains, locus YJR066W, strain TOR1, hits give low values 0.886 | S. cerevisiae deletion strains, locus YKL009W, strain mrt4, hits give low values 0.939 | S. cerevisiae deletion strains, locus YKL160W, strain elf1, hits give low values 0.92 | S. cerevisiae deletion strains, locus YKL190W, strain CNB1, hits give low values 0.954 | S. cerevisiae deletion strains, locus YKR001C, strain vps1, hits give low values 0.932 | S. cerevisiae deletion strains, locus YKR026C, strain gcn3, hits give low values 0.966 | S. cerevisiae deletion strains, locus YKR091W, strain srl3, hits give low values 0.979 | S. cerevisiae deletion strains, locus YLL001W, strain dnm1, hits give low values 0.916 | S. cerevisiae deletion strains, locus YLL026W, hits give low values 0.977 | S. cerevisiae deletion strains, locus YLL041C, strain sdh2, hits give low values 0.97 | S. cerevisiae deletion strains, locus YLR027C, strain aat2, hits give low values 0.964 | S. cerevisiae deletion strains, locus YLR039C, strain RIC1, hits give low values 0.831 | S. cerevisiae deletion strains, locus YLR058C, strain SHM2, hits give low values 0.948 | S. cerevisiae deletion strains, locus YLR102C, strain apc9, hits give low values 0.931 | S. cerevisiae deletion strains, locus YLR221C, strain rsa3, hits give low values 0.975 | S. cerevisiae deletion strains, locus YLR258W, strain gsy2, hits give low values 0.932 | S. cerevisiae deletion strains, locus YLR268W, strain sec22, hits give low values 0.945 | S. cerevisiae deletion strains, locus YLR320W, strain mms22, hits give low values 0.908 | S. cerevisiae deletion strains, locus YLR342W, strain FKS1 (second series), hits give low values 0.894 | S. cerevisiae deletion strains, locus YLR342W, strain FKS1, hits give low values 0.978 | S. cerevisiae deletion strains, locus YLR357W, strain rsc2, hits give low values 1.01 | S. cerevisiae deletion strains, locus YLR370C, strain arc18, hits give low values 0.971 | S. cerevisiae deletion strains, locus YLR384C, strain iki3, hits give low values 0.977 | S. cerevisiae deletion strains, locus YLR418C, strain cdc73, hits give low values 0.861 | S. cerevisiae deletion strains, locus YML032C, strain rad52, hits give low values 0.942 | S. cerevisiae deletion strains, locus YML120C, strain ndi1, hits give low values 0.932 | S. cerevisiae deletion strains, locus YMR058W, strain fet3, hits give low values 0.954 | S. cerevisiae deletion strains, locus YMR125W, strain sto1, hits give low values 0.982 | S. cerevisiae deletion strains, locus YMR129W, hits give low values 0.966 | S. cerevisiae deletion strains, locus YMR205C, strain PFK2, hits give low values 0.906 | S. cerevisiae deletion strains, locus YMR223W, strain ubp8, hits give low values 0.967 | S. cerevisiae deletion strains, locus YMR231W, strain pep5, hits give low values 0.997 | S. cerevisiae deletion strains, locus YMR307W, strain GAS1, hits give low values 0.904 | S. cerevisiae deletion strains, locus YNL067W, strain RPL9B, hits give low values 0.986 | S. cerevisiae deletion strains, locus YNL128W, strain TEP1, hits give low values 0.928 | S. cerevisiae deletion strains, locus YNL183C, strain NPR1, hits give low values 0.889 | S. cerevisiae deletion strains, locus YNL209W, strain ssb2, hits give low values 0.967 | S. cerevisiae deletion strains, locus YNL233W, strain BNI4, hits give low values 0.952 | S. cerevisiae deletion strains, locus YNL248C, strain rpa49, hits give low values 0.956 | S. cerevisiae deletion strains, locus YNL250W, strain rad50, hits give low values 0.932 | S. cerevisiae deletion strains, locus YNL271C, strain bni1, hits give low values 0.957 | S. cerevisiae deletion strains, locus YNL322C, strain KRE1 (second series), hits give low values 0.979 | S. cerevisiae deletion strains, locus YNR049C, strain mso1, hits give low values 0.976 | S. cerevisiae deletion strains, locus YNR052C, strain pop2, hits give low values 0.97 | S. cerevisiae deletion strains, locus YOL006C, strain TOP1, hits give low values 0.714 | S. cerevisiae deletion strains, locus YOL012C, strain htz1 0.842 | S. cerevisiae deletion strains, locus YOR001W, strain rrp6, hits give low values 0.982 | S. cerevisiae deletion strains, locus YOR061W, strain CKA2, hits give low values 0.933 | S. cerevisiae deletion strains, locus YOR069W, strain VPS5, hits give low values 0.968 | S. cerevisiae deletion strains, locus YOR070C, strain gyp1, hits give low values 0.979 | S. cerevisiae deletion strains, locus YOR080W, strain dia2, hits give low values 0.984 | S. cerevisiae deletion strains, locus YOR083W, strain WHI5, hits give low values 0.929 | S. cerevisiae deletion strains, locus YOR106W, strain vam3, hits give low values 0.965 | S. cerevisiae deletion strains, locus YOR136W, strain idh2, hits give low values 0.943 | S. cerevisiae deletion strains, locus YOR144C, strain elg1, hits give low values 0.936 | S. cerevisiae deletion strains, locus YOR231W, strain MKK1, hits give low values 0.93 | S. cerevisiae deletion strains, locus YOR265W, strain rbl2, hits give low values 0.96 | S. cerevisiae deletion strains, locus YOR270C, strain vph1, hits give low values 0.88 | S. cerevisiae deletion strains, locus YOR290C, strain snf2, hits give low values 0.893 | S. cerevisiae deletion strains, locus YPL051W, strain arl3, hits give low values 0.917 | S. cerevisiae deletion strains, locus YPL106C, strain sse1, hits give low values 0.895 | S. cerevisiae deletion strains, locus YPL240C, strain hsp82, hits give low values 0.961 | S. cerevisiae deletion strains, locus YPL256C, strain CLN2, hits give low values 0.897 | S. cerevisiae deletion strains, locus YPR119W, strain clb2, hits give low values 0.942 | S. cerevisiae deletion strains, locus YPR163C, strain tif3, hits give low values 0.976 | S. cerevisiae deletion strains, locus YPR167C, strain met16, hits give low values 0.927 | S. cerevisiae strains, strain wild type, hits give low values 0.929
